From PubChem BioAssay AID463173 (ICCB-Longwood Screening Facility, Harvard Medical School, 2010)
About 4,300 (8.3%) of roughly 52,000 compounds were called active. Rule as the data show it: active = survival mostly below about 52% (no sharp cut-off); inactive = mostly above about 56%. Only a selection was taken, and actives are over-represented in it overall.

Each molecule was assayed on DeltatarO mutant (assay: growth inhibition of S. aureus wild type versus tarO mutant, primary screen, teichoic acid synthesis inhibitors, RN4220, OD600 (AID 463173)). Settings: OD600, 18 h, stronger effect = lower value, screened at 18.75 µg/mL (by protocol).

Row | SMILES | survival
1 | CN1CC(=O)N(CC(=O)Nc2ccc(Cl)c(C(F)(F)F)c2)c2ccccc2C1=O | 85% (inactive)
2 | Cc1cc(OC(C)C(=O)Nc2sc3c(c2C(N)=O)CCCC3)ccc1Cl (centres undefined) | 59% (inactive)
3 | Cc1ccc(CCNC(=O)Cn2ncc3c([nH]c4ccccc43)c2=O)cc1 | 102% (inactive)
4 | CCN(C(=O)c1cc2cc3ccc(OC)cc3nc2o1)c1cccc(C)c1 | 6% (active)
5 | Cc1cc(OC(C)C(=O)N(Cc2ccco2)Cc2ccco2)cc(C)c1Cl (centres undefined) | 35% (active)
6 | Cc1cc(C(F)(F)F)n2nc(C)cc2n1 | 68% (inactive)
7 | Cc1ccc(Cl)cc1N1CCN(C(=O)C2CCN(Cc3nc(-c4ccc(Cl)cc4)oc3C)CC2)CC1 | -9% (active)
8 | CC1=C(C(=O)Nc2ccc(C)cc2Cl)C2(CCCCCC2)OC1=O | 89% (inactive)
9 | CCCCC(CC)CNC(=O)CCCc1nnc2n(CCC)c(=O)c3sccc3n12 (centres undefined) | 75% (inactive)
10 | COc1ccc(NC(=O)c2ccco2)cc1NC(=O)C(C)Oc1ccc(Cl)cc1Cl (centres undefined) | 28% (active)
11 | CCCSc1nnc2n(-c3cccc(C)c3)c(=O)c3c4c(sc3n12)CCCC4 | 5% (active)
12 | COc1ccc2c(c1)N(C)/C(=C1/SC(=Nc3ccc(C)cc3)N(C)C1=O)S2 | 102% (inactive)
13 | CC(C)(C)OC(=O)N1CCC(c2c(C(=O)NC3CCN(Cc4ccccc4)CC3)cnn2-c2cccc(F)c2)CC1 | 92% (inactive)
14 | O=C(CSc1nc2c(c(=O)[nH]1)CN(Cc1ccc3c(c1)OCO3)CC2)Nc1ccc(F)cc1 | 75% (inactive)
15 | Cc1ccc(-c2nc(S(=O)(=O)c3ccc(Cl)cc3)c(N3CCCCC3)o2)cc1 | 11% (active)
16 | CCn1cc2nc(SCc3cccc(Cl)c3)n(Cc3ccc(C)cc3)c(=O)c2n1 | 44% (inactive)
17 | Cn1c(=O)oc2cc(S(=O)(=O)CCC(=O)NCCc3ccccc3)ccc21 | 96% (inactive)
18 | O=C(CCSc1nnc(-c2ccco2)o1)Nc1ccccc1 | 86% (inactive)
19 | Cc1ccccc1NS(=O)(=O)c1nnc(NC(=O)c2ccccc2C)s1 | 76% (inactive)
20 | O=C(CNC(=O)c1ccccc1Cl)OCc1cc(=O)n2nc(C3CC3)sc2n1 | 78% (inactive)
21 | CC(=O)N1CCc2c(sc(NC(=O)CSc3ccccc3)c2-c2nc3ccccc3s2)C1 | 109% (inactive)
22 | Cc1ccccc1Nc1c(-c2c[nH]c3ccccc23)nc2cccc(C)n12 | 144% (inactive)
23 | CCc1ccc(C2c3c(-c4ccccc4)n[nH]c3C(=O)N2c2ccc(C(=O)O)cc2)cc1 (centres undefined) | 48% (active)
24 | Cc1ccc(Cl)cc1N1CCN(C(=O)c2cn(C)c3ccc(S(=O)(=O)N4CCCC4)cc3c2=O)CC1 | 124% (inactive)

Row | SMILES | survival
25 | Cc1cc(C)cc(NS(=O)(=O)c2cc3[nH]c(=O)c(=O)[nH]c3cc2C)c1 | 87% (inactive)
26 | COc1cccc(CNC(=O)Nc2ccc3c(c2)N(C)C(=O)c2ccccc2S3)c1 | 42% (active)
27 | CCCC(=O)N1CCCC(c2nc(-c3ccc(OC)cc3)no2)C1 (centres undefined) | 82% (inactive)
28 | Cc1ccc(N2CC(C(=O)NCCS(=O)(=O)N3CCN(c4ccc(F)cc4)CC3)CC2=O)cc1 (centres undefined) | 89% (inactive)
29 | CCOC(=O)C1CCCN(C(=O)c2ccc(OCC)cc2)C1 (centres undefined) | 77% (inactive)
30 | COC(=O)COc1ccc2oc(-c3ccc(OC)cc3)cc(=O)c2c1 | 36% (active)
31 | Cc1ccc(-n2c(=O)c3c(c4cc(C)ccc4n3C)n(CC(=O)N3CCCC3)c2=O)cc1 | 71% (inactive)
32 | Cc1ccc(NC(=O)C(=O)c2cc(C)n(-c3ccc(F)cc3)c2C)cc1C | 89% (inactive)
33 | CCOc1ccccc1N(C)C(=O)c1sc2nc3n(c(=O)c2c1C)CCCC3 | 64% (inactive)
34 | CCc1ccccc1N1C(=O)N(Cc2ccc(C#N)cc2)c2ccccc2S1(=O)=O | 120% (inactive)
35 | CC(=O)Nc1ccc(-c2cc(C(=O)O)c3c(-c4ccccc4)[nH]nc3n2)cc1 | 56% (inactive)
36 | CC(=O)Nc1c(C(=O)Nc2ccccc2F)oc2ccccc12 | 119% (inactive)
37 | CC(C)CN(CC(C)C)c1nc(-c2ccc(Cl)cc2)nc2ccccc12 | -1% (active)
38 | Cc1onc2c1C(=O)CC(C)(C)C2 | 73% (inactive)
39 | Cc1ccc(C(CC(=O)NCC2(c3ccccc3)CCCC2)c2ccccc2)c(O)c1 (centres undefined) | 101% (inactive)
40 | COc1ccccc1NC(=O)C1CCC(CNS(=O)(=O)c2ccc3c(c2)CC(C)N3C(C)=O)CC1 (centres undefined) | 58% (inactive)
41 | O=C(NCCc1nc2ccccc2[nH]1)c1ccc(F)cc1 | 81% (inactive)
42 | Cc1noc(-c2ccccc2OCC(=O)Nc2ccccc2[N+](=O)[O-])n1 | 39% (active)
43 | COc1cccc(C(C(=O)NCC2CCCO2)N(CC2CCCO2)C(=O)CC2C(=O)c3ccccc3S2(=O)=O)c1 (centres undefined) | 90% (inactive)
44 | COc1ccc(-c2nn(CC(=O)NC3CCCC3)c3c2cnc2ccc(F)cc23)cc1 | 46% (active)
45 | CC(C)CNCC1OCc2ccccc2CO1 | 98% (inactive)
46 | O=C(NCCc1ccccc1Cl)C1CCN(c2nc3ccccc3nc2C(F)(F)F)CC1 | 37% (active)
47 | COc1cccc(-c2ccc3c(N)c(C(=O)Nc4ccc(Cl)cc4F)sc3n2)c1 | 59% (inactive)
48 | CCc1ccc(NC(=O)CSc2nc3ccccc3c(=O)n2CCNC(C)=O)cc1 | 87% (inactive)

Row | SMILES | survival
49 | CCC1CCCCN1CCCNC(=O)CN1C(=O)c2cccnc2Oc2ccc(C)cc21 (centres undefined) | 78% (inactive)
50 | CCOc1ccc(N2CC(c3nc4ccccc4n3CC(C)C)CC2=O)cc1 (centres undefined) | 56% (inactive)
51 | N#CN=C(N)CSc1nc(-c2ccccc2)cc(-c2ccccc2)c1C#N | 56% (inactive)
52 | Cc1ccc(NC(=O)CCCn2nc(C)c3c(C)n(-c4ccccc4)nc3c2=O)c(Cl)c1 | 89% (inactive)
53 | COc1cccc(COC(=O)c2ccc(-c3nnn(Cc4ccccc4)n3)cc2)c1 | 126% (inactive)
54 | Cc1cc(C)cc(OCCn2c(CCNC(=O)C3CCCCC3)nc3ccccc32)c1 | 92% (inactive)
55 | Cc1ccc2c(c1)cc1c(=O)n(CC(=O)N(C)c3ccccc3)nc(C)n12 | 129% (inactive)
56 | COc1ccc(Cn2c(=O)c3oc4ccccc4c3n(Cc3ccccc3)c2=O)cc1 | 82% (inactive)
57 | COc1ccc(C(=O)N(Cc2ccco2)Cc2ccccc2F)cc1Cl | 98% (inactive)
58 | CCOc1ccccc1CNC(=O)c1ccc2c(c1)sc1nc(-c3ccccc3)cn12 | 67% (inactive)
59 | COc1ccc(Cn2c(SCC(=O)Nc3ccc(OC)cc3)nc3ccccc32)cc1 | 88% (inactive)
60 | COC(=O)c1ccc(NC(=O)c2cc3cc(C)ccc3n2C)cc1 | 66% (inactive)
61 | CCn1cnc2c(=O)oc3ccc(S(=O)(=O)Nc4ccc(OC)cc4)cc3c21 | 75% (inactive)
62 | Cc1ccccc1OC(=O)CSc1nnc(-c2ccc(F)cc2)o1 | 63% (inactive)
63 | CC(=O)c1cccc(NC(=O)Cn2ccn3nc(-c4ccccc4)cc3c2=O)c1 | 83% (inactive)
64 | CC1=CC(C)C(/C=N/O)C(C)C1 (centres undefined) | 94% (inactive)
65 | COCCNC(=O)c1nn(-c2ccc(Cl)cc2)nc1CO | 91% (inactive)
66 | O=C(Nc1cccc(Cl)c1Cl)c1cc2nc(-c3ccc(Cl)cc3)cc(C(F)(F)F)n2n1 | 93% (inactive)
67 | CCn1c(=O)c2cc(C(=O)N(CC(C)C)CC(C)C)sc2c2ccccc21 | -4% (active)
68 | COc1ccc(N2CCN(C(=O)C(CC(C)C)NS(=O)(=O)c3ccc4nc(C)sc4c3)CC2)cc1 (centres undefined) | 77% (inactive)
69 | CCOC(=O)C(Cc1c[nH]c2ccccc12)NC(=O)COc1ccc(CC)cc1 (centres undefined) | 33% (active)
70 | CN(C)c1ccc(C(CNC(=O)COc2ccc(Cl)cc2)N2CCOCC2)cc1 (centres undefined) | 55% (inactive)
71 | CCc1ccc2oc(-c3ccc(C)c(NC(=O)c4ccc(C#N)cc4F)c3)nc2c1 | 74% (inactive)
72 | CCCCN(CCCC)c1nc(-c2ccccc2)nc2ccccc12 | 30% (inactive)

Row | SMILES | survival
73 | CCS(=O)(=O)N1CCc2cc(C(=O)Nc3cc(OC)c(Cl)cc3OC)ccc21 | 43% (active)
74 | Cc1c(C(=O)Nc2ccccc2F)sc2ncnc(N(C)C3CCCCC3)c12 | 37% (active)
75 | CC(C)Cn1c(C2CC(=O)N(c3ccccc3Cl)C2)nc2ccccc21 (centres undefined) | 101% (inactive)
76 | COc1ccc(-c2cn3c(n2)sc2cc(C(=O)NCCCc4ccccc4)ccc23)cc1 | 65% (inactive)
77 | CC1CCN(C(=O)Cn2c(SCC(=O)NC(C)(C)C)nc3ccccc32)CC1 | 92% (inactive)
78 | CNCC(=O)NC(c1ccccc1)c1ccccc1 | 97% (inactive)
79 | CCc1ccc(NC(=O)Cn2c(=O)n(CCCCC(=O)NCc3ccc4c(c3)OCO4)c(=O)c3ccccc32)cc1 | 87% (inactive)
80 | O=C(O)CCCC(=O)N1CCc2cc(S(=O)(=O)NCc3ccccc3)ccc21 | 111% (inactive)
81 | COC(=O)c1ccc(Cl)cc1NC(=O)N(Cc1ccc(OC)cc1)C1CCN(C(C)=O)CC1 | -5% (active)
82 | COC(=O)c1ccccc1NC(=S)N(Cc1ccco1)Cc1cc2cc(C)ccc2[nH]c1=O | 94% (inactive)
83 | Cc1ccccc1NC(=O)CCn1nc(-c2ccc(Cl)cc2)c2ccccc2c1=O | 95% (inactive)
84 | Cc1cc(N(CCO)Cc2ccccc2)n2nc(-c3ccc(C(C)(C)C)cc3)nc2n1 | 48% (inactive)
85 | Cc1ccccc1NC(=O)N1CCCC(c2nc(-c3ccc(F)cc3)no2)C1 (centres undefined) | 93% (inactive)
86 | COc1ccc(C2C=C(c3ccc(Cl)c(Cl)c3)Nc3ncnn32)cc1 (centres undefined) | 6% (active)
87 | CCc1cccc(NC(=O)CSc2ncc3c(n2)-c2ccccc2N(CC)S3(=O)=O)c1 | 101% (inactive)
88 | COc1cccc(C(=O)NC(=S)NCc2ccco2)c1 | 93% (inactive)
89 | Cc1ccc(NC(=O)CSc2nc3ccc(Br)cc3[nH]2)c(C)c1 | 42% (active)
90 | CCc1ccc(-c2nn(CC(=O)NC3CCCC3)c3c2cnc2ccc(F)cc23)cc1 | 105% (inactive)
91 | COc1ccc(C)cc1NC(=O)CC1NCCNC1=O (centres undefined) | 76% (active)
92 | COc1cc(NC(=O)c2nc3ccccc3nc2N2CCCCC2)cc(OC)c1OC | 87% (inactive)
93 | Cc1ncc(CO)c2c1Oc1nc(-c3ccccc3)nc(SCC(=O)N3CCCCC3)c1C2 | 85% (inactive)
94 | CCCN(C(=O)c1cc2c(s1)-c1c(C)cccc1OC2)c1ccc(OCC)cc1 | 98% (inactive)
